Bioassay records from PubChem BioAssay.
Many of the other results were omitted from the sample, so hits are more common in it than they were.
CD40 NFkB inh = inhibitors of CD40-induced NF-kB signaling, primary screen, BL2 cells, luciferase reporter, single point | CD40L-induced, 4 h | inhibition, % at 10 µM | 83,000 tested, 0.94% active | AID 1053188, 2014;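 active = mean inhibition of at least 50% with a set share of replicates also reaching that level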;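 also: 0% = neutral control wells and 100% = IKK inhibitor VII at 50 µM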
An asterisk follows results filed as active; + = active, no number; [ ] = remark or other dose.

SMILES	CD40 NFkB inh
C[C@H]1CN([C@@H](C)CO)C(=O)c2c(c3ccccc3n2C)-c2ccccc2CO[C@H]1CN(C)CC1CCCCC1	-1[25 µM]
C[C@@H]1CN([C@@H](C)CO)C(=O)c2c(c3ccccc3n2C)-c2ccccc2CO[C@@H]1CN(C)Cc1ccc(O)cc1	-6
O=C(NCc1ccccn1)C1CCN(S(=O)(=O)c2ccccc2)CC1	9
COc1ccc(C(=O)Nc2ccc3ccccc3n2)c(OC)c1OC	51*
Cc1cc(C(=O)COC(=O)c2n[nH]c(=O)c3ccccc23)c(C)n1C(C)C	-36
N#Cc1cccc(-c2ccc3c(c2)[C@@H]2[C@@H](CCN2C(=O)CN2CCOCC2)[C@@H](CO)N3)c1	+[25 µM]
C[C@H](CO)N1C[C@H](C)[C@@H](CN(C)C(=O)[C@H]2CCCN2C)OCc2ccccc2-c2c(n(C)c3ccccc23)C1=O	-5[25 µM]
CCCCCCCCCCCCCCCC[n+]1ccccc1	99*
O=C([C@@H]1[C@@H](CO)[C@@H]2Cn3c(cccc3=O)[C@@H]2N1C(=O)C1CCCC1)N1CCOCC1	0
CCCC(NS(=O)(=O)c1ccc(C)cc1)C(=O)O (stereo not drawn)	15
O=C(c1cc(-c2ccc(O)cc2)on1)N1CCCCCC1	-45
C[C@H]1CNC(=O)[C@@H](Cc2ccc(C(F)(F)F)cc2)CCn2nncc2COC1	-4[25 µM]
C[C@H](CO)N1C[C@H](C)[C@@H](CN(C)Cc2ccncc2)OCc2ccccc2-c2ccccc2C1=O	-13
C[C@H]1CN([C@@H](C)CO)C(=O)c2ccccc2-c2ccccc2CO[C@@H]1CN(C)C(=O)Nc1ccc2c(c1)OCO2	-19[25 µM]
CNC[C@H]1Oc2ncccc2C(=O)N(C)C[C@H]1C	1
CC(=NNc1nc2ccccc2o1)c1cc2ccccc2cn1	-10
COc1ccc2c3c(n(C)c2c1)[C@H](CO)N(Cc1cccnc1)CC31CCN(C(=O)NC(C)C)CC1	3[25 µM]
COc1ccc(CCNC(=O)COC(=O)c2cccs2)cc1	1
CCCC#Cc1ccc2c(c1)[C@H]1[C@H](CCN1S(=O)(=O)c1cn(C)cn1)[C@H](CO)N2	17[25 µM]
Nc1ncnc2nc(-c3ccc(N4CCOCC4)nc3)cc(-c3cccc(Br)c3)c12	-20[25 µM]
Clc1ccc(-c2cnc3n2CCCCC3)cc1	-3
O=C(C[C@@H]1C[C@@H]2c3cc(NC(=O)C4CCOCC4)ccc3O[C@@H]2[C@@H](CO)O1)NCc1cc(F)ccc1F	-7[25 µM]
OC(c1cc(-c2cccc(Cl)c2)nc2ccccc12)C1CCCCN1 (stereo not drawn)	65*
O=C(COC(=O)c1cccs1)c1ccc2ccccc2c1	-83
CCC(=O)NC(c1ccccc1OC)c1ccc2cccnc2c1O (stereo not drawn)	88*
SMILES	CD40 NFkB inh
COc1ccc(NC(=O)CN(C)C(=O)c2cc(-c3ccco3)nc3ccccc23)cc1	-6
COc1ccccc1CN(C)C[C@@H]1OCc2ccccc2-c2ccccc2C(=O)N([C@@H](C)CO)C[C@@H]1C	-13[25 µM]
O=C1c2cccc3cccc(c23)C(=O)N1Cc1cccnc1	4
COCC(C)n1c(C)cc(C(=O)COC(=O)c2cccn2C)c1C (stereo not drawn)	52*
COc1ccc(S(=O)(=O)Nc2ccc3c(c2)[C@H]2C[C@H](CC(=O)N(C)C)O[C@@H](CO)[C@H]2O3)cc1	1[25 µM]
COc1ccc(NC(=O)Nc2ccc3c(c2)C(=O)N([C@@H](C)CO)C[C@H](C)[C@@H](CN(C)Cc2ccc(C(F)(F)F)cc2)OCCCC[C@H](C)O3)cc1	-6
C[C@H]1CN(C)C(=O)Cc2cc(NS(C)(=O)=O)ccc2O[C@H]1CN(C)C	-3
Clc1nc(CN2CCOCC2)nc2sc3c(c12)CCC3	-1
COc1ccc(NC(=O)N[C@@H]2CC[C@H](CCNC(=O)CCN3CCCCC3)O[C@H]2CO)cc1	1
O=C1CCCCC1Sc1nnc(-c2ccc3c(c2)OCO3)o1 (stereo not drawn)	95*
CCN(CC)CCNc1ccnc2cc(Cl)ccc12	-7
COc1ccccc1N1CCN(c2ccc(S(=O)(=O)N3CCN(C)CC3)cn2)CC1	3
CC(=O)NC12CC3CC(C1)CC(C(=O)OCC(=O)c1ccc4c(c1)OCCO4)(C3)C2	59*
CO[C@@H](CN(C)S(=O)(=O)c1ccc(Cl)cc1)[C@@H](C)CN(Cc1ccccc1Cl)[C@@H](C)CO	14
CN1c2ccc(-c3cccc(F)c3)cc2[C@@H]2[C@@H](CCN2C(=O)C2CC2)[C@H]1CO	-97
